# Source: PubChem BioAssay
# An excerpt weighted towards active compounds, which were near 15% of everything screened.
# RORgamma inh = ROR gamma (mouse) transcription inhibition; Drosophila S2 Gal4-RORgamma UAS-luciferase reporter, 20 h; AID 2551; Potency, µM (titrated, usually from 53.6 µM), hits mostly inhibitors; 5.4% of 310,000 active; note: nearly all actives have a fitted effect of over 60% in size
#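 Read-out: Photinus luciferase luminescence; inhibitors lower reporter signal. Insect Schneider cells with Gal4-ROR gamma fusion under metallothionein promoter, UAS reporter; 700 uM final copper sulfate induction, 20 hr, ambient temperature.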
# ELG1 DNA repair = ELG1-dependent DNA repair inhibition. Potency, µM (titrated, usually from 46.1 µM), actives largely listed as inhibitors. 2.3% of 330,000 active. HEK293T ELG1-luciferase reporter, luminescence, 16 h; DNA damage induced by 5-fluorouridine; note: nearly all actives have a fitted effect of over 55% in size
#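 In this reporter screen, reduction of luminescence relative to DMSO vehicle indicated activity. Compounds and 5-fluorouridine were added together to 2,000 cells per well, incubated for 16 hr at 37 °C, then developed with ONE-Glo.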
# TDP1 cell CPT = DT40-hTDP1 cell growth loss with CPT. chicken DT40 Tdp1-/-;hTDP1 cells + 20 nM CPT, ATP luminescence, 48 h. Potency, µM (top dose mostly 46.2 µM), most hits filed as inhibitors. 12% of 420,000 active; note: nearly all actives have a fitted effect of over 55% in size
#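 Cell growth measured by CellTiter-Glo luminescence after a minimum 48 h, 37 C compound exposure with 20 nM CPT in Tdp1-knockout DT40 cells stably expressing hTDP1, seeded 400/well; qHTS titration format.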
# TDP1 cell noCPT = qHTS for Inhibitors of human tyrosyl-DNA phosphodiesterase 1 (TDP1): qHTS in cells in absence of CPT. DT40 Tdp1-/- hTDP1 cells, no CPT, ATP luminescence, 48 h. Potency, µM (series often up to 46.2 µM), hits mostly inhibitors. 15% of 420,000 active; note: nearly all actives have a fitted effect of over 55% in size
#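 Luminescent ATP content (CellTiter-Glo) served as the growth readout. Knockout chicken DT40 cells expressing human TDP1 were exposed to compounds without camptothecin for a minimum 48 hr at 37 °C.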
# ALOX12 inh = blocks human arachidonate 12S-lipoxygenase. Potency, µM (series often up to 108 µM), usual class: inhibitors. 1.1% of 580,000 active. purified 12hLO, xylenol orange hydroperoxide absorbance. AID 1671190
# Target sequence (P18054 whole entry, looked up): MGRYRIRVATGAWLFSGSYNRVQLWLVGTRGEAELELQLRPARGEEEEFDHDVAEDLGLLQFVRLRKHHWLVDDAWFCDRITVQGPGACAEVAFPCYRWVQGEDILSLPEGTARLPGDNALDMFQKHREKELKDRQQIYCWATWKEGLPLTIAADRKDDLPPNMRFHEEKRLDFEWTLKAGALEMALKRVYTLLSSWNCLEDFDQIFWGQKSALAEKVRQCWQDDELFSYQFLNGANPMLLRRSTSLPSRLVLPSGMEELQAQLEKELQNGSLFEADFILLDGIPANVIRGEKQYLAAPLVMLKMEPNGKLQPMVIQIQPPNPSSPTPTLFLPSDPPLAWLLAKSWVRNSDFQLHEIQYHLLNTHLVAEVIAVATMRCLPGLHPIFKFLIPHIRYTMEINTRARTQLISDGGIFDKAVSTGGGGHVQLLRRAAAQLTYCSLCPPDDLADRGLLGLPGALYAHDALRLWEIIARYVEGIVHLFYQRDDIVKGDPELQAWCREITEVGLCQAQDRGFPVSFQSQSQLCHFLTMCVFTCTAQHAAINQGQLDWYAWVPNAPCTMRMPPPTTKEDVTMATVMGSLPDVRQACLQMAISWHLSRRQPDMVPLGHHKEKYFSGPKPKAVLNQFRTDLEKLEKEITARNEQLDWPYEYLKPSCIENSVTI
#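 Purified human 12hLO (150 nM final) in 25 mM Hepes, 0.01% Triton X-100, pH 7.0 was preincubated 15 min at room temperature with compound. Then 40 uM arachidonic acid was added, 30 min. Hydroperoxide was read by Fe-XO absorbance ratio 573/405 nm.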
# Gal4-VP16 FLuc = Gal4-VP16 reporter inhibition counter-screen; Drosophila S2 Gal4-VP16 UAS-luciferase, luminescence, 20 h; Potency, µM (doses to about 53.6 µM), actives largely listed as inhibitors; 3.5% of 310,000 active;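 note: Gal4-VP16 expression switched on by copper sulfate through the metallothionein promoter; nearly all actives have a fitted effect of over 50% in size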
# Hits are given with their value; 0 = inactive; ? = inconclusive; - = no result given; [ ] = dose if it differs, or a comment. Calls come from the whole dose curve; as a rule, active = well fitted curve in the direction sought with a large enough effect; inconclusive = small, poorly fitted or top-dose-only effect, or another doubt; inactive = no such curve, though single readings can be large; an effect the other way counts as inactive or inconclusive.
SMILES,RORgamma inh,ELG1 DNA repair,TDP1 cell CPT,TDP1 cell noCPT,ALOX12 inh,Gal4-VP16 FLuc
Cc1cc2c(Nc3ccccc3)ncnc2s1,0,0,0,?,?,0[10 µM]
CC(CCc1ccccc1)NC(=O)COC(=O)c1ccc(S(C)(=O)=O)c([N+](=O)[O-])c1 (configuration not stated),10µM,?,2.31µM,2.31µM,0,?
COc1ccc(OC)c(NS(=O)(=O)c2ccc(Br)s2)c1,0,?,16µM,18µM,0,0
Cc1cccc(-c2nc(CCNC(=O)Cc3ccccc3)cs2)c1,-,-,?,20.6µM,0,-
O=C(NNC1=Nc2cc([N+](=O)[O-])ccc2OC1)c1ccccc1Cl,1µM,?,?,?,0,0
COc1cc(/C=N\NC(=O)C2CC3C=CC2C3)ccc1O (configuration not stated),0,0,0,0,0,0
CC1(C(=O)NCc2ccc(Cl)cc2)CCN1C(=O)c1cccc(F)c1 (configuration not stated),-,-,?,?,0,-
CCCN1CNC(=S)N(N2CN(CCC)CNC2=S)C1,-,-,-,-,13µM,-
CN(CCc1ccccn1)C(=O)CCC[C@H]1NC[C@@H]2CC1CN(Cc1ccccc1)C2,-,-,-,-,0,-
CN(C)CCCOc1ccc(-c2cc3nc(NCc4cccnc4)n(C)c(=O)c3s2)cn1,-,-,?,18µM,0,-
Cc1ccc2nc(Nc3ccc(C)c(F)c3)c3nncn3c2c1,-,-,18.4µM,14.6µM,0,-
O=C(Nc1cccc(Cl)c1)N(Cc1nc2ccccc2c(=O)[nH]1)C1CCCC1,14µM,0,0,?,0,?
CN(C)c1nc(N2CCOCC2)nc(N(c2ccccc2)c2ccccc2)n1,0,?,0,0,0,0
COCc1nc(C2CCN(C(=O)N(C)C)C2)no1 (configuration not stated),-,-,-,-,0,-
COc1ccc(Cl)cc1NC(=O)CCCC(=O)c1ccccc1,0,0,21µM,?,0,0
CS(=O)(=O)c1ccc(C(=O)OCC(=O)Nc2cccnc2Cl)cc1[N+](=O)[O-],-,?,6.51µM,8.2µM,-,-
Cc1ccc2c(c1)-c1c(cnn1CC(=O)N1CCN(c3ccccc3F)CC1)CO2,-,-,?,?,0,-
COc1cc(CN2CCC(C)(NC(C)=O)CC2)cc(Nc2ccccc2)c1,-,-,-,-,13µM,-
CC(C)(C)NC(=O)CSc1nc2ccc(Nc3nc(N4CCOCC4)nc(N4CCOCC4)n3)cc2s1,0,3.26µM,13µM,6.51µM,0,0
COc1ccc(N(C(=O)CSCC(=O)Nc2cc(C)on2)C(C(=O)NC2CCCCC2)c2ccc(O)c(O)c2)cc1 (configuration not stated),0,0,0,?,?,0
O=C(NCc1cccs1)c1cccc2c(-c3cccnc3)coc12,-,-,?,0,0,-
CC1(C(=O)NCc2cccnc2)CN(Cc2ccccc2)Cc2ccc(N3CCOCC3)nc21 (configuration not stated),-,-,-,-,0,-
Cc1ccc2nc(-c3cccc(NC(=O)c4ccc(C#N)cc4F)c3)oc2c1,-,-,-,-,0,-
COc1cc(NC(=S)NCc2cccnc2)cc(OC)c1,?,0,0,0,0,0
COCc1c(C(=O)N[C@@H]2CN(Cc3ccccc3)C[C@H]2CN(C)C)noc1C,-,-,-,-,0,-
SMILES,RORgamma inh,ELG1 DNA repair,TDP1 cell CPT,TDP1 cell noCPT,ALOX12 inh,Gal4-VP16 FLuc
O=c1c(Cl)c(Cl)cnn1Cc1ccccc1Cl,1.1µM,10µM,2.6µM,1µM,0,?
CCOC(=O)/C=C/C(=O)OCC(=O)Nc1cccc(Cl)c1Cl,0,0,0,?,0,0
COC(=O)C1CCN(Cc2cc(=O)oc3cc(C)c(C)cc23)CC1,-,-,-,-,0,-
O=C(NC(=S)NC1CCCCC1)c1ccccc1[N+](=O)[O-],5µM,?,0,0,0,5.6µM
Cn1c(=O)c2c(ncn2CCNc2ccc(Cl)cc2)n(C)c1=O,-,-,-,-,0,-
CCCn1nc(C(=O)OCC(=O)c2ccccc2)c2ccccc2c1=O,0,0,0,0,0,0
COc1ccc(S(=O)(=O)Nc2cc(N3CCCS3(=O)=O)ccc2OC)cc1,-,-,-,-,0,-
CCO[C@H]1OC(C(=O)Nc2ccccc2)=C[C@@H](c2ccc(C(F)(F)F)cc2)[C@@H]1CCCO,0,0,15µM,15µM,0,?
Cc1ccc(CNC(=O)COc2cccc3c2OC(C)(C)C3)cc1,-,0,?,18.4µM,0,-
CCCCN(C)C(=O)c1csc(N2CCN(c3ccccc3)CC2)n1,-,-,-,-,0,-
COc1ccc(C(=O)N2CCC(Oc3ccccc3)C2)cc1 (configuration not stated),-,-,-,-,0,-
